Measured values from PubChem BioAssay.
For some of these results: Measured potencies and affinities stand elsewhere. The source made the active and inactive calls. Unless noted, how the calls were made is not given here.

Experiments:
[1] = antimalarial activity against Dd2 strain (AID 2302;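 active means growth inhibition above 50% at the single 2 µM test dose, taken to imply half-maximal potency below 2 µM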;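 further: 0% = DMSO untreated growth and 100% = chloroquine plus artemisinin killed control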); conditions: P. falciparum Dd2 in RBCs, LDH growth readout, 72 h; at 2 µM; hits give high values
[2] = HepG2 cytotoxicity, primary screen, cytotoxicity control for P. falciparum antimalarial project, cell-based, ATP luminescence (AID 2303;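 active means inhibition above 50%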;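 further: 0% = DMSO wells and 100% = digitonin-killed cells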); conditions: HepG2 viability, 24-48 h, at 10 µM, hits give high values
[3] = biological target: L-lactate dehydrogenase (Plasmodium falciparum (isolate CDC / Honduras)) (UniProt Q27743); test: PfLDH activity inhibition – cell lysate, 3D7 strain, counter-screen for P. falciparum growth inhibition project (AID 2304);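 further: 0% = vehicle and 100% = reference inhibitor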; conditions: P. falciparum 3D7 crude extract, LDH APAD/NBT absorbance; at 2 µM; hits give high values
[4] = inhibition of 3D7 malaria parasite growth – strain 3D7 (AID 2306);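 further: 0% = DMSO wells and 100% = chloroquine plus artemisinin control wells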; conditions: P. falciparum 3D7 erythrocytic growth, LDH absorbance, 72 h; at 2 µM; hits give high values
[5] = biological target: Calcium-dependent protein kinase 1 (Plasmodium falciparum (isolate 3D7)) (UniProt P62344); test: PfCDPK1 kinase inhibitors, biochemical, TCAMS library (AID 1159585; cut-off not given, nearly all actives have IC50 up to about 0.98 µM;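 further: inhibitors leave more ATP so luminescence rises with inhibition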); conditions: recombinant PfCDPK1, Kinase-Glo ATP depletion luminescence
[6] = biological target: Plasmodium falciparum protein kinase 6 (PK6, PF3D7_1337100) (UniProt Q8IDW1); test: PfPK6 kinase inhibitors, biochemical, TCAMS library (AID 1159586); conditions: recombinant PfPK6, Kinase-Glo ATP depletion luminescence
[7] = biological target: Protein kinase 7 (PK7), Plasmodium falciparum 3D7 (PF3D7_0213400) (UniProt Q7YTF7); test: inhibition of Plasmodium PK7 catalytic activity – biochemical, TCAMS antimalarial set, Kinase-Glo luminescence (AID 1159587); conditions: recombinant PfPK7, Kinase-Glo ATP depletion luminescence
[8] = biological target: Calcium-dependent protein kinase 4 (Plasmodium falciparum (isolate 3D7)) (UniProt Q8IBS5); test: PfCDPK4 kinase inhibitors, biochemical, TCAMS library (AID 1159588; cut-off not given, nearly all actives have IC50 up to about 0.91 µM); conditions: recombinant PfCDPK4, Kinase-Glo ATP depletion luminescence
Sequence of Calcium-dependent protein kinase 4 (Plasmodium falciparum (isolate 3D7)) (Q8IBS5 whole entry, looked up): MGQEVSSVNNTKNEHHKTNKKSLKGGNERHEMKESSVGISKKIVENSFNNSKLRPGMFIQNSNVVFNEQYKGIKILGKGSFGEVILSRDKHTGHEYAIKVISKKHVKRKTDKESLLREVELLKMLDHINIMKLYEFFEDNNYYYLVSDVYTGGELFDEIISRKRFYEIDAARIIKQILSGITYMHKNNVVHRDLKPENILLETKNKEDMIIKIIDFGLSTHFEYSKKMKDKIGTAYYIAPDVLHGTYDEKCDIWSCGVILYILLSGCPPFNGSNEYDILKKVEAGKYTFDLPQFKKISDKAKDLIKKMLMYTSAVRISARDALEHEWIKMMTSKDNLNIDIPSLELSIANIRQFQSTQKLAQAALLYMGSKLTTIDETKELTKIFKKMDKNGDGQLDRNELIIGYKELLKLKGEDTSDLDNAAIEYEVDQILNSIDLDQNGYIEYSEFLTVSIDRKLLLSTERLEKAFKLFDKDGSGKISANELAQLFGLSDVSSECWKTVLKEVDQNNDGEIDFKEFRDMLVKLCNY

Sequence of Calcium-dependent protein kinase 1 (Plasmodium falciparum (isolate 3D7)) (P62344 whole entry, looked up): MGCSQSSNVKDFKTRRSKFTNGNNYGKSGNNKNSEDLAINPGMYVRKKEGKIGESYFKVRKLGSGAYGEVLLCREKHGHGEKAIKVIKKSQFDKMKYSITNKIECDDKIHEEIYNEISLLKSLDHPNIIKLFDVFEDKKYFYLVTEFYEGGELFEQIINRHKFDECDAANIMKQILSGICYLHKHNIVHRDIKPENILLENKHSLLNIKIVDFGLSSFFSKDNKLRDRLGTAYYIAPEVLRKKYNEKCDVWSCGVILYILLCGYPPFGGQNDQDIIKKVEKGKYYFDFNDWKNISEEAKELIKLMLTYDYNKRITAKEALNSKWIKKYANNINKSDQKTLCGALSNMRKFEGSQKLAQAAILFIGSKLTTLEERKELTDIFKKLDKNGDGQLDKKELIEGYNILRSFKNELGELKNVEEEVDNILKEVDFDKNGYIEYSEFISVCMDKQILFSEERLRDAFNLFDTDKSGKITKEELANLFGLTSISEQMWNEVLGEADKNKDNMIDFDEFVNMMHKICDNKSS
Sequence of L-lactate dehydrogenase (Plasmodium falciparum (isolate CDC / Honduras)) (Q27743 whole entry, looked up): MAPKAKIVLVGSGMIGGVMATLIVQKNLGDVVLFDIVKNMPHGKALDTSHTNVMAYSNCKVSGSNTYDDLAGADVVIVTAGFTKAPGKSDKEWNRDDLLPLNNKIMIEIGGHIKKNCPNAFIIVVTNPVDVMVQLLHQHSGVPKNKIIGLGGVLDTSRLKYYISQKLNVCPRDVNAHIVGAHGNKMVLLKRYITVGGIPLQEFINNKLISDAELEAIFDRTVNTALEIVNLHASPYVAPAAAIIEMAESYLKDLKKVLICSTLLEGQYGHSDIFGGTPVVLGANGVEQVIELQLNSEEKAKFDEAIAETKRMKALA
Sequence of Protein kinase 7 (PK7), Plasmodium falciparum 3D7 (PF3D7_0213400) (Q7YTF7 1-343): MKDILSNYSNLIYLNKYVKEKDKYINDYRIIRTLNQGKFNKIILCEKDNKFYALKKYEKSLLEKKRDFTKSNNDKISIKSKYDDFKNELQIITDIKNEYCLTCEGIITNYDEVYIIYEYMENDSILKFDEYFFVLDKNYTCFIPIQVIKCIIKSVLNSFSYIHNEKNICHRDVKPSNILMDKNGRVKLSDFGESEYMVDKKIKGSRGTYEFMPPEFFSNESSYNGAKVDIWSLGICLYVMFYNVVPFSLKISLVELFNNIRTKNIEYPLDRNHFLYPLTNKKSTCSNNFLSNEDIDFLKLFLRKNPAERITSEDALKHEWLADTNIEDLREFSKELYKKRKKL
Sequence of Plasmodium falciparum protein kinase 6 (PK6, PF3D7_1337100) (Q8IDW1 1-305): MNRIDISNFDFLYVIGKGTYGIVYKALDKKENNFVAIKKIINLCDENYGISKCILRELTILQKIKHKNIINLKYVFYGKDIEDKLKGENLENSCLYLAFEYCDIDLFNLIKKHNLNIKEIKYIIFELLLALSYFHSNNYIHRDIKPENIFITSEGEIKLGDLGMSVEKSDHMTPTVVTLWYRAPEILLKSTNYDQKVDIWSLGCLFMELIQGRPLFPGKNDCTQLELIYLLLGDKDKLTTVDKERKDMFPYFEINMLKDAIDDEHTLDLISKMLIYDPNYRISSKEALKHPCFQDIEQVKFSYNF

Cc1ccc2oc3cc(-c4nn[nH]n4)ccc3c(=O)c2c1
active: growth inhibition [1] 96% | growth inhibition [4] 97%
inactive: inhibition [2] 2% | inhibition [3] -6% | outcome [5] | outcome [6] | outcome [7] | outcome [8]

COc1ccccc1-n1c(SCC(=O)c2ccc3c(c2)CC(=O)N3C)nnc1-c1cccs1
active: growth inhibition [1] 55% | growth inhibition [4] 95%
inactive: inhibition [2] 7% | inhibition [3] -3% | outcome [5] | outcome [6] | outcome [7] | outcome [8]

COc1ccc2nccc([C@@H](O)CN3CCC(NCc4nc5c(C#N)cccc5[nH]4)CC3)c2c1
active: growth inhibition [4] 96%
inactive: growth inhibition [1] 9% | inhibition [2] -3% | inhibition [3] -5% | outcome [5] | outcome [6] | outcome [7] | outcome [8]

CC(C)(C)c1ccc(NC(=O)c2ccc(CN3CCCN(Cc4cccc(O)c4)CC3)cc2)cc1
active: growth inhibition [1] 62% | inhibition [2] 54% | growth inhibition [4] 102%
inactive: inhibition [3] 1% | outcome [5] | outcome [6] | outcome [7] | outcome [8]

O=S(=O)(Nc1cc2c(cc1O)CCN(C1CCC1)CC2)c1ccc(-c2ccc(F)cc2)cc1
active: growth inhibition [1] 99% | growth inhibition [4] 101%
inactive: inhibition [2] 16% | inhibition [3] -1% | outcome [5] | outcome [6] | outcome [7] | outcome [8]

c1ccc2[nH]c(-c3ccc(-c4ccc(CN5CCN(CCN6CCOCC6)CC5)cc4)cc3)nc2c1
active: growth inhibition [1] 99% | growth inhibition [4] 98%
inactive: inhibition [2] 43% | inhibition [3] -1% | outcome [5] | outcome [6] | outcome [7] | outcome [8]

COc1ccc(Nc2nccc(-c3c(-c4cccc(NC(=O)c5c(F)cccc5F)c4)nn4ccccc34)n2)cc1Cl
inactive: inhibition [3] -1% | outcome [5] | outcome [6] | outcome [7] | outcome [8]
active: growth inhibition [1] 71% | inhibition [2] 61% | growth inhibition [4] 95%

Clc1ccc(-c2cc3c(NCc4ccncc4)nccc3s2)cc1
inactive: growth inhibition [1] 8% | inhibition [2] 26% | inhibition [3] -1% | outcome [5] | outcome [6] | outcome [7] | outcome [8]
active: growth inhibition [4] 98%

C=CCc1cc(Br)ccc1OCCCOc1c(C)nc(N)nc1N
inactive: inhibition [3] -3% | outcome [5] | outcome [6] | outcome [7] | outcome [8]
active: growth inhibition [1] 96% | inhibition [2] 56% | growth inhibition [4] 94%

CCn1cnc2c(N3CCCS3(=O)=O)cc(C(=O)N[C@@H](Cc3ccccc3)[C@H](O)CNC(C)(C)c3cccc(C(F)(F)F)c3)cc21
active: growth inhibition [1] 97% | growth inhibition [4] 99%
inactive: inhibition [2] 9% | inhibition [3] -1% | outcome [5] | outcome [6] | outcome [7] | outcome [8]

CC(CCON1C(N)=NC(N)=NC1(C)C)c1ccc(Cl)c(Cl)c1 (stereo not drawn)
active: growth inhibition [1] 97% | inhibition [2] 60% | growth inhibition [4] 98%
inactive: inhibition [3] -3% | outcome [5] | outcome [6] | outcome [7] | outcome [8]

Cc1cccc2[nH]c(-c3cccc(-c4ccc(CN5CCN(CCO)CC5)cc4)c3)nc12
active: growth inhibition [1] 63% | growth inhibition [4] 101%
inactive: inhibition [2] 12% | inhibition [3] -4% | outcome [5] | outcome [6] | outcome [7] | outcome [8]

CCCC(C)Nc1nc(C)cc(NCCC(=O)Nc2ccc(OC)cc2)n1 (stereo not drawn)
active: growth inhibition [4] 97%
inactive: growth inhibition [1] 2% | inhibition [2] 12% | inhibition [3] -1% | outcome [5] | outcome [6] | outcome [7] | outcome [8]

CC(=O)N(Cc1ccc(CC(C)NCCc2cccc(Cl)c2)cc1)Cc1ccc(CC(C)NCCc2cccc(Cl)c2)cc1 (stereo not drawn)
inactive: inhibition [3] -4% | outcome [5] | outcome [6] | outcome [7] | outcome [8]
active: growth inhibition [1] 94% | inhibition [2] 98% | growth inhibition [4] 101%

CC1CCC(NCc2c(O)ccc3ccccc23)CC1 (stereo not drawn)
inactive: inhibition [2] 13% | inhibition [3] -1% | outcome [5] | outcome [6] | outcome [7] | outcome [8]
active: growth inhibition [1] 77% | growth inhibition [4] 95%

FC(F)(F)c1ccc2nc(-c3ccc(-c4cccc(CN5CCC(CCN6CCCCC6)CC5)c4)cc3)[nH]c2c1
inactive: inhibition [3] -5% | outcome [5] | outcome [6] | outcome [7] | outcome [8]
active: growth inhibition [1] 96% | inhibition [2] 100% | growth inhibition [4] 101%

NC1CCCN(Cc2ccc(-c3ccc(-c4nc5ccc(F)cc5[nH]4)s3)cc2)C1 (stereo not drawn)
inactive: inhibition [2] 40% | inhibition [3] 1% | outcome [5] | outcome [6] | outcome [7] | outcome [8]
active: growth inhibition [1] 98% | growth inhibition [4] 100%

O=C(Nc1ccc(Cl)cc1)Nc1ccc(OCC(O)CN2CCCCC2)cc1 (stereo not drawn)
active: growth inhibition [4] 83%
inactive: growth inhibition [1] 13% | inhibition [2] 18% | inhibition [3] -1% | outcome [5] | outcome [6] | outcome [7] | outcome [8]

NC(=O)c1ccc(NC(=O)CN(Cc2ccc(Cl)cc2)S(=O)(=O)c2ccccc2)cc1
active: growth inhibition [1] 75% | growth inhibition [4] 90%
inactive: inhibition [2] 2% | inhibition [3] 6% | outcome [5] | outcome [6] | outcome [7] | outcome [8]

O=C(Nc1cccc(-c2cccc(-c3nc4ccccc4[nH]3)c2)c1)c1ccncc1
inactive: growth inhibition [1] 38% | inhibition [2] 27% | inhibition [3] -4% | outcome [5] | outcome [6] | outcome [7] | outcome [8]
active: growth inhibition [4] 99%

CC(C)CCNc1nc(NCCc2ccccc2)c2cc(O)ccc2n1
active: growth inhibition [1] 97% | growth inhibition [4] 101%
inactive: inhibition [2] 6% | inhibition [3] 7% | outcome [5] | outcome [6] | outcome [7] | outcome [8]

Cc1cc(C)cc(CC(=O)N2CCC(n3c(C)nc4ccc(C)cc43)CC2)c1
active: growth inhibition [1] 100% | inhibition [2] 52% | growth inhibition [4] 100%
inactive: inhibition [3] 6% | outcome [5] | outcome [6] | outcome [7] | outcome [8]

N#Cc1cccc([C@H](O)[C@@H]2CN(CCC3CCCCC3)CC[C@@]2(O)c2ccccc2)c1
inactive: inhibition [2] -5% | inhibition [3] 3% | outcome [5] | outcome [6] | outcome [7] | outcome [8]
active: growth inhibition [1] 100% | growth inhibition [4] 98%

CCN(CC)CCCC(C)Nc1cc(C=Cc2ccc([N+](=O)[O-])cc2)nc2ccc(OC)cc12 (stereo not drawn)
inactive: inhibition [2] 37% | inhibition [3] 4% | outcome [5] | outcome [6] | outcome [7] | outcome [8]
active: growth inhibition [1] 100% | growth inhibition [4] 100%

Clc1ccc(Cl)c2[nH]c(CNCCCNc3nc4ccccc4[nH]3)cc12
active: inhibition [2] 88% | growth inhibition [4] 100%
inactive: growth inhibition [1] 39% | inhibition [3] -6% | outcome [5] | outcome [6] | outcome [7] | outcome [8]

Oc1ccccc1CCNC1CCc2ccccc2C1 (stereo not drawn)
active: growth inhibition [1] 95% | growth inhibition [4] 96%
inactive: inhibition [2] -4% | inhibition [3] 4% | outcome [5] | outcome [6] | outcome [7] | outcome [8]

CC1(C)CCCN(C(=O)c2cccc(-n3nc(-c4ccc(Cl)cc4)cc3N)c2)C1
inactive: inhibition [2] 13% | inhibition [3] -2% | outcome [5] | outcome [6] | outcome [7] | outcome [8]
active: growth inhibition [1] 98% | growth inhibition [4] 101%

O=C(NCCCCN1CCC(c2ccc3c(c2OCC(O)c2ccc(Cl)cc2)CCCC3)CC1)c1ccc(-c2ccc(C(F)(F)F)cc2)cc1 (stereo not drawn)
active: growth inhibition [1] 67% | inhibition [2] 100% | growth inhibition [4] 89%
inactive: inhibition [3] -3% | outcome [5] | outcome [6] | outcome [7] | outcome [8]

C=CCc1ccccc1OCC(O)CN(C1CCCCC1)C1CCCCC1 (stereo not drawn)
inactive: inhibition [3] 1% | outcome [5] | outcome [6] | outcome [7] | outcome [8]
active: growth inhibition [1] 84% | inhibition [2] 50% | growth inhibition [4] 93%

NC(N)=NCCCN(Cc1ccccc1)c1ccc(Cl)cc1
inactive: inhibition [2] -9% | inhibition [3] -7% | outcome [5] | outcome [6] | outcome [7] | outcome [8]
active: growth inhibition [1] 98% | growth inhibition [4] 100%

COc1ccc(CNc2nc(NCCc3ccccc3)c3cc(OC)c(OC)cc3n2)cc1OC
inactive: inhibition [2] 48% | inhibition [3] 3% | outcome [5] | outcome [6] | outcome [7] | outcome [8]
active: growth inhibition [1] 101% | growth inhibition [4] 100%

COc1cccc2c(NN=Cc3ccccc3[N+](=O)[O-])cc(C)nc12
active: growth inhibition [4] 99%
inactive: growth inhibition [1] 32% | inhibition [2] -6% | inhibition [3] -5% | outcome [5] | outcome [6] | outcome [7] | outcome [8]

Cc1cccc2[nH]c(-c3ccc(-c4cccc(NC(=O)c5ccncc5)c4)cc3)nc12
active: growth inhibition [4] 98%
inactive: growth inhibition [1] 8% | inhibition [2] 46% | inhibition [3] -7% | outcome [5] | outcome [6] | outcome [7] | outcome [8]

COc1ccc2nc(N3CCN(C(=O)OC(C)(C)C)CC3)nc(NCCCc3ccccc3)c2c1
active: growth inhibition [1] 95% | growth inhibition [4] 102%
inactive: inhibition [2] 9% | inhibition [3] -2% | outcome [5] | outcome [6] | outcome [7] | outcome [8]

O=S(=O)(NCCN1CCCC1)c1ccc(-c2ccc(CNCc3ccc(F)cc3)cc2)s1
active: growth inhibition [4] 101%
inactive: growth inhibition [1] 44% | inhibition [2] 42% | inhibition [3] 6% | outcome [5] | outcome [6] | outcome [7] | outcome [8]

Cc1cc(NC(=O)NCCN2CCC(NC(=O)c3ccc(F)cc3)CC2)c2ccccc2n1
active: growth inhibition [1] 76% | growth inhibition [4] 99%
inactive: inhibition [2] -6% | inhibition [3] -2% | outcome [5] | outcome [6] | outcome [7] | outcome [8]

Cc1c(Oc2ccc(-n3ccnc3)cc2)ncnc1N1CCC2(CC1)CNCc1ccccc12
active: growth inhibition [1] 58% | growth inhibition [4] 95%
inactive: inhibition [2] 26% | inhibition [3] -3% | outcome [5] | outcome [6] | outcome [7] | outcome [8]

Oc1c(C(Nc2nc3ccccc3s2)c2ccc(OC(F)F)cc2)ccc2cccnc12 (stereo not drawn)
active: growth inhibition [1] 85% | inhibition [2] 62% | growth inhibition [4] 92%
inactive: inhibition [3] 4% | outcome [5] | outcome [6] | outcome [7] | outcome [8]

CCN(CC)CCOc1ccc(C(O)(C#CC(O)(c2ccc(C)cc2)c2ccc(OCCN(CC)CC)cc2)c2ccc(C)cc2)cc1 (stereo not drawn)
active: growth inhibition [1] 98% | inhibition [2] 94% | growth inhibition [4] 97%
inactive: inhibition [3] 6% | outcome [5] | outcome [6] | outcome [7] | outcome [8]

Cc1cccc2[nH]c(-c3ccc(-c4cccc(CN5CCC(N)C5)c4)s3)nc12 (stereo not drawn)
active: growth inhibition [1] 78% | growth inhibition [4] 95%
inactive: inhibition [2] 16% | inhibition [3] 1% | outcome [5] | outcome [6] | outcome [7] | outcome [8]

CCN(CC)C(=NCCCCCCN=C(NC(N)=NCc1ccc(Cl)cc1Cl)N(CC)CC)NC(N)=NCc1ccc(Cl)cc1Cl
inactive: inhibition [2] 16% | inhibition [3] -3% | outcome [5] | outcome [6] | outcome [7] | outcome [8]
active: growth inhibition [1] 99% | growth inhibition [4] 102%
